From publication PMC12864922, “TDP-43 directly inhibits mRNA accumulation in neurites through modulation of mRNA stability”
In all, about 9,900 sequences were measured (“r (bound/input frequency ratio)”: median about 0.7, highest 2% from about 6.5 on). Only a selection was taken, and the highest values are over-represented in it overall.

B1: ENSMUSG00000043670.145|Diras1 (ssRNA)
RNA: GGGAGUUCUACAGUCCGACGAUCGCUUCGAUAUCCGCAUGCUAUCAGGGGAGGCACACUGGAACCCUGAACUUGGAGUGUGGAGUGGCUGCCUGGACACUGCCCACCUGGACACCAGCCUUCUGCUGAGAUAGAGACCUUGGCACAGUGGCACCUCGACAGCCACCCCGACUGGGGGUUUGGGGUGCUGAGGGUGGGGUGCCCAGCUGAGAGUCUAUCAGCAAAGUCCCUGUGUGCGGUGAUAGGACUAGUGGCUGCUGCCCUAGGGCUCUGACAGAAUCUGAGCCUCUUUGCUGGUCAUGUGCUCUUGCGGUCGCACUAGUGUGGAAUUCUCGGGUGUCAAGG
B2: ENSMUSG00000022095.153|Fam160b2|110:114 (ssRNA)
RNA: GGGAGUUCUACAGUCCGACGAUCGCUUCGAUAUCCGCAUGCUAGACUAUAGGAACUCAAGGUACAGAUGGGACAGGGCACCCCAACUCCAAACCCCAGAAGCCUAGUGAGGCUAGGCCGAGACACAAGCAGAUAGCUCUGGCAUUGUUCUUCCAUACUCCUCCAUGGCUGGGGCUGCUACCUCACCCGGCCUGAAUCUGUCUCAACCUGCAAGAGCACUCGGGCGGCGCCAGGCAUUACCUCACAACAGGCCUGCAGUUGUUGGCUUCCCUCCUGGGCAAGGAGGAGCAGGCCAGAGCCCCUUCUCUUGCGGUCGCACUAGUGUGGAAUUCUCGGGUGUCAAGG
B3: ENSMUSG00000042529.77|Kcnj12|96:100 (ssRNA)
RNA: GGGAGUUCUACAGUCCGACGAUCGCUUCGAUAUCCGCAUGCUAACAAACAAAAACAAACAAACAAACAAUCAAAAAAAAAACCCACCCCACAAAACACAAGAAAACAUUAACAGGUGGUUCAAUUUUUAAAAUUCCUGCACACGGGACAGUUGGAAUUCUACUCAGCGCUGCCAGGCAAGCAGCUGGACGGAGAACCCUGAGGGUUCUCAGAGGUCUGUUUUCUCCCUCACGUGGGCCAGGGCCUUAAGCGAGUUGUCAUGCUUAAGGAUGAAUCAGGCUGCUUGUGACCAUGUUAACGAUUCCUCUUGCGGUCGCACUAGUGUGGAAUUCUCGGGUGUCAAGG
B4: ENSMUSG00000090935.460|Synj2bp (ssRNA)
RNA: GGGAGUUCUACAGUCCGACGAUCGCUUCGAUAUCCGCAUGCUACACAACCAGUAAGAAAAAUAUUGCCAUCCAAAACAGAGCACAGUGCAGCAACAUAGAAGAUAAGCAGAUAACCAGCAAGUAUUGUAAGGAGUUCAGAAAAGGAAAGCCAUCGUGUAGUGGCAUCAGGGGAGAAUGGAAAGGAAAGUCUAGAACAGUCCAGUGAUACUUUACCUCUGGGAAAACUCUUGAUACAGGGAGACAUUUGCUUUAAACAAUCUUCACAUAACUAAGCCAUUCAGUACUUUUUGAAACUGACUUAGCUCUUGCGGUCGCACUAGUGUGGAAUUCUCGGGUGUCAAGG
B5: ENSMUSG00000061578.947|Ksr2 (ssRNA)
RNA: GGGAGUUCUACAGUCCGACGAUCGCUUCGAUAUCCGCAUGCUAAAGACUGCAUGUUAACGCUCCUGCCACUGUUGCCCCUUCCUUUACCCUUGGCAGACAUUGCUAAUCAAUCUCAGCACAGUUUCCAACCACAGUCAUAGAACAUUUGCCACAAAGGCCCUGGAUGUGACUAUAUGUGCUGAGAAGGGAAGGUAGUUUUCCCCCAGAAAGUCCCUUCUAAUAAACAUUGAUGACUUUAGAAUCCAUGACUCAGAAUUUUCCAGAGACCCAAUCCCUCGGGGUCCACUUAGUGAUGGGACCAUCUCUUGCGGUCGCACUAGUGUGGAAUUCUCGGGUGUCAAGG
B6: ENSMUSG00000090935.28|Synj2bp|72:76;256:260 (ssRNA)
RNA: GGGAGUUCUACAGUCCGACGAUCGCUUCGAUAUCCGCAUGCUAGUAAAUGGCCAAGAUCUGAAGAACCUGCUGCACCAAGAUGCUGUAGACCUCUUCCGUAAUGCGGGAUGUGCACACACCCUGAGAGUACAGCACAGGUUACCAGUGCAGAAUGGACCUAUAGUACAUCGAGGUGAAGGAGAGCCAAGUGGAGUUCCUGUAGCUAUGGUGCUGCUACCAGUGUUUGCCCUCACCAUGGUAGCAGUUUGGGCCUUCGUGAGAUACCGAAAGCAGCUUUGAAAUGCUUGCUGUCUUCCACACACCUCUUGCGGUCGCACUAGUGUGGAAUUCUCGGGUGUCAAGG
B7: ENSMUSG00000042529.254|Kcnj12 (ssRNA)
RNA: GGGAGUUCUACAGUCCGACGAUCGCUUCGAUAUCCGCAUGCUAUUCCCCUAGGACCCGCUGCAGAGGCAUGGGCUCCUCUGUGGUCCUGGCCAGACCUCUGCCCCCAAAUCUCACUGACUGUUCUAGCCUUGGCCUUGGGGCCUAAGGGUGCAUUCAGCCUGGGUGUGCUUACCUGCCACUCACCUCUCUAUCUAGUUGUCGAGUCUAGGGAAGGGCAGAGGGUGGGUCCUGGCCACUGGGUGCCACUGUGGGAGCCGGGGCACCUGUCAUUCUUUCUGAGUAGGUGGGCCUGUAUCCAGAGCCUCUUGCGGUCGCACUAGUGUGGAAUUCUCGGGUGUCAAGG
B8: ENSMUSG00000061578.312|Ksr2 (ssRNA)
RNA: GGGAGUUCUACAGUCCGACGAUCGCUUCGAUAUCCGCAUGCUACCAGGGAGGGCUGAAGCUCUGGGACCCUGAAGUGUCCCCCGGGAACUGGGACUCACUCAUCUUCUCCUGUUUGUAGCUCAAUGACCCAGUGGGUCACAGUUCUAGGCGCUCCAAGGAAGCCAGGGGAGGGGGACUCCUCAGGAAGGAGUGACCAGUCACCUGCCUCCCAGGGUUCUGCCUUGCCCUUAAGCUAGGGUCCUUCAAGCAUCCACAGACUUAGAGUGUGGUGGUAACAUGCUUGUAAUCCUGGCACUCUGGAGCUCUUGCGGUCGCACUAGUGUGGAAUUCUCGGGUGUCAAGG
B9: ENSMUSG00000029636.114|Wasf3 (ssRNA)
RNA: GGGAGUUCUACAGUCCGACGAUCGCUUCGAUAUCCGCAUGCUAGCGGCCAUUUUUAUGAGGGGAGCCCUGUGGGUACUCAUGUGGAAAGUGCCCACUGACUUUGGCAGAUGGAGUUCACUUUCAUGGCUAGCCCUGAUAGCGUUGGGCACCAGUUAGCCAGGCCAUGUUCAAGCUGCCUAGAGUCUGCAGAGCUUGCAUGGCAGAGCGGCCGCAUCUGGUUCCCUCCUACUCCACCCAGUGGAAAAGAGACCUCCACGUUUUAUUUUCUGGGAUCCCUGCUCCUCUGUUCACCAGGGAGUGAGCUCUUGCGGUCGCACUAGUGUGGAAUUCUCGGGUGUCAAGG

Each binder was assayed against TDP-43 (Homo sapiens, UniProt Q13148 1-414) (assay: RNA Bind-n-Seq with designed 260-mer pool; 25 mM Tris-HCl, 150 mM KCl, 3 mM MgCl2, BSA (printed 500 mg/mL), 20 units/mL SUPERase IN; pH not stated; 500 nM RNA pool, 1 h, 4 C; TDP-43 5, 50, 500 nM; high values mean tight binding). Conditions: protein: recombinant; tags: SBP (GST cleaved off with PreScission; pGEX-GST-SBP).
Sequence of TDP-43 (Q13148 whole entry): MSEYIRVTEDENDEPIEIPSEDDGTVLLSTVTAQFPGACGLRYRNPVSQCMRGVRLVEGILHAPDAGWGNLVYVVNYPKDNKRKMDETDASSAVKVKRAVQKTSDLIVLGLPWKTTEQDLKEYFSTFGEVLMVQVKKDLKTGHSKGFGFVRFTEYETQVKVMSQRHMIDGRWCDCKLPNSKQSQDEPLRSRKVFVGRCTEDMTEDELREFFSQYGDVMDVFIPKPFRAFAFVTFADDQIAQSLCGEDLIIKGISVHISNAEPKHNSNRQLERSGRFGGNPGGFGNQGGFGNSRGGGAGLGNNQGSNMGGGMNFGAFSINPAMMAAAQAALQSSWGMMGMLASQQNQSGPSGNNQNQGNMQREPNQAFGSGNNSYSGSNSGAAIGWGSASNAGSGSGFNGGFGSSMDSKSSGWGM
In short: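 For each oligo, R gives binding as its mapped-read-normalized abundance after pulldown divided by its abundance in input. Bead-captured SBP-tagged TDP-43 (5, 50 or 500 nM) was incubated with 500 nM of an in vitro-transcribed 260-nt 3′ UTR oligo pool for 1 h at 4 °C in 25 mM Tris-HCl, 150 mM KCl, 3 mM MgCl2, BSA and SUPERase IN on streptavidin beads. Washed, biotin-eluted RNA was reverse transcribed, PCR-amplified and sequenced.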

Row | Binder | binding signal
1 | B1 | 0.713 R (bound/input frequency ratio)
2 | B2 | 1.53 R (bound/input frequency ratio)
3 | B3 | 1.63 R (bound/input frequency ratio)
4 | B4 | 0.396 R (bound/input frequency ratio)
5 | B5 | 0.693 R (bound/input frequency ratio)
6 | B6 | 1.49 R (bound/input frequency ratio)
7 | B7 | 0.966 R (bound/input frequency ratio)
8 | B8 | 0.535 R (bound/input frequency ratio)
9 | B9 | 0.753 R (bound/input frequency ratio)
